Experimental data published in ChEMBL document CHEMBL1857833, “Screening and optimization of specific chemical series against human African Trypanosomiasis (HAT)”.
About 390 (8.9%) of roughly 4,400 compounds showed an effect of 50% or more. The sample as a whole holds a higher share of strong results than the screen did.

tested on: Trypanosoma brucei; assay: DNDI: Inhibition of Human African Trypanosomiasis, SBRI 427, in vitro at 2 ug.mL-1; format: functional

COc1ccc(-c2nc(CNCCc3cc(OC)ccc3OC)co2)cc1 and COc1ccc(OC)c(CCNCc2coc(-c3ccc(C)cc3)n2)c1 are the same in “% inhibition” value: 7% for the first, 7% for the second.

Going from COc1ccc(OC)c(CCNCc2coc(-c3ccc(C(C)(C)C)cc3)n2)c1 to COc1ccc(OC)c(CCNCc2coc(-c3ccccc3C)n2)c1, the “% inhibition” value falls from 74% to 11%.

Compared with COc1ccc(Oc2nc(C)ccc2/C(=N/O)N2CC2C)cc1 (stereo not given), Cc1ccc(/C(=N/O)N2CC2C)c(Oc2cccc(C(C)C)c2)n1 (stereo not given) is lower in “% inhibition” value: 14% for the first, -6% for the second.

First: CC1CN1/C(=N\O)c1ccc(Oc2ccc3ccccc3c2)nc1 (stereo not given)
Second: CC1CN1/C(=N\O)c1ccc(Oc2ccc3oc4ccccc4c3c2)nc1 (stereo not given)
The “% inhibition” value of the first is lower: 8% for the first, 68% for the second.

First: Cc1cc(C)cc(Oc2ccc(/C(=N/O)N3CC3C)cn2)c1 (stereo not given)
Second: Cc1ccc(/C(=N/O)N2CC2C)c(Oc2cccc3ccccc23)n1 (stereo not given)
The “% inhibition” value of the first is lower: 3% for the first, 12% for the second.
